Results published in PubChem BioAssay (NCI).
The panel holds about 79,000 compounds, 15% with a hit somewhere; the sample as a whole holds those more often. Rule as the data show it: active = growth inhibition above about 70%; inactive = the rest.

Key:
[1] = NCI Yeast Anticancer Drug Screen. Data for the rad50 strain (AID 155);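 also: 0% = growth of vehicle-only cultures of the same strain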; conditions: S. cerevisiae rad50 strain growth inhibition; at 50.0 µM; stronger effect = higher value
In short: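 DNA repair mutant yeast, compound exposure, growth read-out; inhibition is taken relative to vehicle.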

[2] = NCI Yeast Anticancer Drug Screen. Data for the mec2-1 strain (AID 157); conditions: S. cerevisiae mec2-1 strain, at 50.0 µM, stronger effect = higher value
In short: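 Yeast mec2-1 mutant treated with compound. Readout: growth inhibition vs vehicle controls.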

[3] = NCI Yeast Anticancer Drug Screen. Data for the sgs1 mgt1 strain (AID 161);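 also: 0% = growth of cultures given vehicle only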; conditions: S. cerevisiae sgs1 mgt1 strain, at 50.0 µM, stronger effect = higher value
In short: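 Genetically altered yeast, compound exposure, growth inhibition relative to vehicle.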

[4] = NCI Yeast Anticancer Drug Screen. Data for the cln2 rad14 strain (AID 165);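 also: 0% = growth equal to vehicle treated cultures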; conditions: S. cerevisiae cln2 rad14 strain, at 50.0 µM, stronger effect = higher value
In short: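 cln2 rad14 yeast strain; compound exposure; growth inhibition read vs vehicle controls.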

[5] = NCI Yeast Anticancer Drug Screen. Data for the bub3 strain (AID 167); conditions: S. cerevisiae bub3 mutant strain, at 50.0 µM, stronger effect = higher value
In short: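 In this screen, a yeast mutant lacking normal mitotic checkpoint function is challenged with compound. Relative growth versus vehicle gives the inhibition value.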

[6] = NCI Yeast Anticancer Drug Screen. Data for the mlh1 rad18 strain (AID 175); conditions: S. cerevisiae mlh1 rad18 strain growth inhibition; at 50.0 µM; stronger effect = higher value
In short: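 Yeast w/ defined DNA-repair lesions; compound exposure; growth vs vehicle controls → % inhibition.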

Measured: growth inhibition

CC(C)(C)c1ccnc(C(O)(C(F)(F)F)C(F)(F)F)c1
inactive: [1] -3.4% | [2] -12.2% | [3] -12.2% | [4] -43.8% | [5] -7.75% | [6] -12.4%

COc1cc(/C=C2/C(=O)N(C(=O)c3ccccc3O)N=C2C)ccc1O
inactive: [1] -6.55% | [2] -10.3% | [3] -9.4% | [4] 9.75% | [5] 1.65% | [6] -13.9%

N#CNc1ccccc1
inactive: [1] 0.05% | [2] 6.15% | [3] -12.2% | [4] -8.8% | [5] 5.15% | [6] 3.45%

CCCc1c[nH]c(-c2ccc(-c3cc(CCC)c(C=O)[nH]3)s2)c1
inactive: [1] -44.8% | [2] -22.8% | [3] -35.9% | [4] -2.8% | [5] -28.9% | [6] -56.7%

COc1cc(-c2cc(=O)c3cc4c(cc3[nH]2)OCO4)cc(OC)c1O
inactive: [1] -19.9% | [2] -14.1% | [3] -4.5% | [4] 13.4% | [5] -12.3% | [6] -9.85%

COc1nc2c(nc(N)n2C2OC(CO)C(O)C(O)C2O)c(=O)[nH]1 (stereo unspecified)
inactive: [1] -26.4% | [2] -8% | [3] -1.5% | [4] 3.45% | [5] 0.95% | [6] 20.9%

CC(=O)CC(=O)Nc1ccc(C(=O)c2ccccc2)cc1
inactive: [1] 8.35% | [2] -41.3% | [3] -13% | [4] 1.5% | [5] 4.5% | [6] -22.2%

O=C(Nc1nc(C23CC4CC(CC(C4)C2)C3)cs1)c1cc2cc(Cl)ccc2oc1=O
inactive: [1] -32.2% | [2] -37.5% | [3] -2.35% | [4] 10.6% | [5] -28.1% | [6] -38%

NC(N)=NC(N)=Nc1c(F)c(F)c(F)c(F)c1F
inactive: [1] -17.4% | [2] -33.1% | [3] -11.8% | [4] -14.5% | [5] -3.6% | [6] -20.6%

C1CCN(c2nsc(N3CCCCC3)n2)CC1
inactive: [1] -13.7% | [2] -5.15% | [3] 2.95% | [4] -52.1% | [5] -14.6% | [6] 18.2%

OC1CCC(C#CC#CC2CCC(O)CC2)CC1 (stereo unspecified)
inactive: [1] 2.05% | [2] -34.2% | [3] 3.05% | [4] 2.25% | [5] -23.7% | [6] -1.7%

O=c1c2c3c(sc2nc2n1N=CN(c1ccc(F)cc1)C2)CCCC3
inactive: [1] 4.95% | [2] -1.9% | [3] 2.4% | [4] -8.3% | [5] -1.05% | [6] -5.9%

O=CC(O)C(O)C(O)C(O)C(=O)O.O=CC(O)C(O)C(O)C(O)C(=O)O.[NH-]C1CCCCC1[NH-].[Pt+2] (stereo unspecified)
inactive: [1] -7.65% | [2] -9.8% | [3] 8.2% | [4] 4.25% | [5] 6.35% | [6] -41%

COc1ccc(C2=Nc3ccccc3NC(=O)C2)cc1
inactive: [1] -10.2% | [2] -20.9% | [3] -12.6% | [4] 11.4% | [5] -17.1% | [6] -19.9%

COc1cc(C=Nc2ccc3c(c2)OCO3)ccc1OC(=O)c1ccccc1
inactive: [1] 5.3% | [2] 7.6% | [3] 8.35% | [4] 8.25% | [5] 12.9% | [6] -5.5%

Cc1ccc(-c2nc(SCc3ccc(Cl)cc3)[nH]c(=O)c2CCO)cc1
inactive: [1] 55.5% | [2] 14.3% | [3] 38.8% | [4] 34.4% | [5] 47.7% | [6] 32.2%

Cc1noc(C)c1N=Nc1ccc2nonc2c1N
inactive: [1] -15.5% | [2] 7.6% | [3] -14.1% | [4] 16.5% | [5] 9.35% | [6] 3.05%

Cc1cc(Oc2cnc(=O)[nH]c2)cs1
inactive: [1] 27.1% | [2] 22.4% | [3] 19.9% | [4] 1.7% | [5] 12% | [6] 10.9%

O=C(NCN1CCOCC1)Nc1ccc(Cl)cc1
inactive: [1] -13.4% | [2] 8.5% | [3] -4.8% | [4] -22.3% | [5] 8.75% | [6] -3.25%

COc1cccc(C2C(C(=O)O)=C(CO)Oc3cc4c(cc32)OCO4)c1 (stereo unspecified)
inactive: [1] 21.4% | [2] 15.8% | [3] 21.9% | [4] 13.6% | [5] 12.6% | [6] 15.2%

Cc1ccc(N2C(=O)/C(=C/c3ccc(N(CCC#N)CCC#N)cc3C)N=C2c2cc([N+](=O)[O-])ccc2Cl)cc1
inactive: [1] 8.85% | [2] 14.5% | [3] 32.6% | [4] 35.2% | [5] 30.4% | [6] 19.9%

S=C1N=C2c3ccccc3C2C(=S)S1 (stereo unspecified)
inactive: [1] -4.8% | [2] -12.8% | [3] 0% | [4] -24.9% | [5] 4.75% | [6] -7.25%

Cc1cccc(C)c1OC(=O)Nc1ccccc1
inactive: [1] 3.75% | [2] -18.6% | [3] 4.3% | [4] -46.5% | [5] 9.7% | [6] -8.95%

COc1ccccc1N1C(=O)C2c3[nH]c4ccccc4c3C3CCC(C(C)(C)C)CC3C2C1=O (stereo unspecified)
inactive: [1] 17.8% | [2] -11.3% | [3] -4.2% | [4] -12.2% | [5] -16.2% | [6] 5.5%

CCOC(=O)/C=C/C(=O)N(C)c1ccccc1
inactive: [1] -12.2% | [2] -7.15% | [3] -5.3% | [4] -0.5% | [5] -12.7% | [6] -18.6%

CC(CC(C(=O)Nc1ccccc1)(c1ccccc1)c1ccccc1)N(C)C (stereo unspecified)
inactive: [1] -0.2% | [2] -18.2% | [3] 3.55% | [4] -2.15% | [5] -5.1% | [6] 6.2%

Nc1cccc(N)n1.[Cu+2]
inactive: [1] -20.1% | [2] -12.1% | [3] -13.8% | [4] -13.2% | [5] -15% | [6] -14.2%

CC(=O)OC1CCCN(C)C1 (stereo unspecified)
inactive: [1] -3.2% | [2] 5.5% | [3] 4.6% | [4] -7.9% | [5] 8.75% | [6] -7.8%

CNCCC(C(=O)O)c1ccccc1 (stereo unspecified)
inactive: [1] -12.1% | [2] -7.25% | [3] 9.15% | [4] -28.2% | [5] -2.6% | [6] 9.1%

O/N=C/c1ncccc1C1OCCO1
inactive: [1] 9.45% | [2] -0.55% | [3] -2.35% | [4] 9.8% | [5] -6.7% | [6] 14.7%

Cn1c(=O)c2c(nc(OCC[N+](C)(C)C)n2C)n(C)c1=O
inactive: [1] 5% | [2] 11.8% | [3] -0.25% | [4] 33.4% | [5] 1.85% | [6] 2.45%

C=C(Cl)/C(=C\Cl)CCC(Cl)C(C)C (stereo unspecified)
inactive: [1] 19.6% | [2] 15.2% | [3] 3.1% | [4] 29.1% | [5] -15.3% | [6] 4.25%

COc1ccc(-c2ccc(Cc3ccc(-c4ccc(OC)cc4)o3)o2)cc1
inactive: [1] 4.35% | [2] -0.35% | [3] 6.7% | [4] -72.7% | [5] -6.4% | [6] 1%

NCCCn1cnc2c(N)ncnc21
inactive: [1] 8.95% | [2] -1.55% | [3] -4.55% | [4] -18.6% | [5] -16.4% | [6] 0.65%

Cc1ccc(C2=Nn3c(nc4sc5c(c4c3=O)CCCC5)SC2)cc1
inactive: [1] -25.7% | [2] -19.4% | [3] -39.1% | [4] -5.9% | [5] -27.4% | [6] -21.8%

O=C(Nc1cccc(F)c1)Oc1ccc(OCc2ccccc2)cc1
inactive: [1] 3.8% | [2] 6.6% | [3] 9.9% | [4] 8.7% | [5] 17.9% | [6] 16%

CN(C)/C=N/NC(=O)C(O)(c1ccccc1)c1ccccc1
inactive: [1] -7.45% | [2] 9.8% | [3] -7.85% | [4] -0.25% | [5] 1.55% | [6] 7.15%

C[N+](C)(C)CC(=O)N/N=C(/Cc1cc(=O)oc2cc(O)ccc12)C(=O)Nc1ccc(Cl)cc1
inactive: [1] 7.35% | [2] -2.45% | [3] -11.3% | [4] -15.7% | [5] -19.8% | [6] -10.8%

CC(=O)Nc1cc2cc(N)ccc2oc1=O
inactive: [1] -6.2% | [2] 0.4% | [3] 8.9% | [4] 10.4% | [5] 15.2% | [6] 16.6%

Cc1ccccc1C1OC(=O)c2ccccc21 (stereo unspecified)
inactive: [1] 17.7% | [2] -8.85% | [3] 4.45% | [4] 4.2% | [5] 15.2% | [6] 27.6%

CC(=O)OCCCC(CCCOC(C)=O)OC(C)=O
inactive: [1] -7.7% | [2] -6.85% | [3] 12.2% | [4] -12.8% | [5] 5.25% | [6] 29.2%
